D3 antag: qHTS of D3 Dopamine Receptor Antagonist: qHTS; hit rate 2.5% among 360,000; D3R cells, DiscoveRx beta-arrestin luminescence, antagonist mode; stronger effect = lower value; max response, negative = inhibition, %; D(3) dopamine receptor (Homo sapiens), P35462; AID 652054, 2013; in the data active = max response below about -50%; inconclusive = no clear call, values can overlap the other calls
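Cells plated overnight at 1500 cells/well, then exposed to library compounds with dopamine controls for 90 minutes at 37 degrees C. DiscoveRx reagent added for 30–60 minutes at room temperature; luminescence read, quantitative HTS format.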
TDP1 cell noCPT: qHTS for Inhibitors of human tyrosyl-DNA phosphodiesterase 1 (TDP1): qHTS in cells in absence of CPT. DT40 Tdp1-/- hTDP1 cells, no CPT, ATP luminescence, 48 h. hit rate 15% among 420,000. Potency, µM (titrated, usually from 46.2 µM), usual class: inhibitors; also: nearly all actives have a fitted effect of over 55% in size
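Compound effects on proliferation are scored in DT40 Tdp1-/-;hTDP1 cells in the absence of CPT. ATP levels (CellTiter-Glo luminescence) are recorded after a ≥48 hr, 37 °C incubation.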
ClpP mod: qHTS Assay for Activators of ClpP. ATP-dependent Clp protease proteolytic subunit (Bacillus subtilis (strain 168)), P80244. purified B. subtilis ClpP, FRET peptide cleavage, 20 min. Potency, µM (top dose mostly 57.5 µM). hit rate 1.9% among 340,000; active = well fitted falling curve with a large enough effect; inconclusive = small, poorly fitted or top-dose-only effect; inactive = no such curve, though single readings can be large or run the other way; also: the source files actives as falling curves though it sought activators and does not explain the sign; nearly all actives have a fitted effect of over 65% in size
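ClpP 10 microg/mL final, pH 8 Tris/KCl buffer with BSA, glycerol, Tween-20; compound pinned in; FRET-FV substrate; RT 20 min; Ex320/Em430; ΔFRET vs ADEP 5.8 microM, DMSO, no enzyme.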
TDP1 cell CPT: qHTS for Inhibitors of human tyrosyl-DNA phosphodiesterase 1 (TDP1): qHTS in cells in presence of CPT. hit rate 12% among 420,000. Potency, µM (top dose mostly 46.2 µM), most hits filed as inhibitors. chicken DT40 Tdp1-/-;hTDP1 cells + 20 nM CPT, ATP luminescence, 48 h. AID 686979, 2013; also: nearly all actives have a fitted effect of over 55% in size
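Cell growth measured by CellTiter-Glo luminescence after a minimum 48 h, 37 C compound exposure with 20 nM CPT in Tdp1-knockout DT40 cells stably expressing hTDP1, seeded 400/well; qHTS titration format.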
DRD3 agonist: qHTS of D3 Dopamine Receptor Agonist: qHTS | D3R DiscoveRx beta-arrestin cells, luminescence, 90 min | max activation, % | hit rate 0.58% among 410,000 | AID 652048, 2013; in the data active = max activation above about 30%
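Agonist mode: compounds and dopamine controls were applied to plated cells for 90 min at 37 degrees C after an overnight attachment at 1500 cells/well. Luminescent read-out followed 30 - 60 minutes at room temperature with DiscoveRx detection reagent.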
IL-1B inflam inh: qHTS for Inhibitors of Inflammasome Signaling: IL-1-beta AlphaLISA Primary Screen. hit rate 4.7% among 360,000. activity change, % at 57.5 µM. THP-1 LPS/ATP IL-1B secretion, AlphaLISA, 16 h; stronger effect = lower value; in the data active = activity change below about -50%; inconclusive = mostly about -30% to -49%
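Secreted IL-1B measured by AlphaLISA bead assay after 16 h compound exposure of THP-1 cells; compounds (final up to 57.5 uM) added 1 h before LPS (250 ng/mL) and ATP (1.25 mM) stimulation; lower signal means less secretion.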
Hits are given with their value; n = inactive; u = inconclusive; x = no result given; ! = a repeat was not active; [ ] = remark or other dose. Compounds with a hit are over-represented: about 21% of the library has one in this group of screens. Unless noted, calls follow the shape of the dose curve; as a rule, active = well fitted inhibition curve with a large enough effect; inconclusive = small, poorly fitted or top-dose-only effect; inactive = flat fitted curve, though single readings scatter.

SMILES	D3 antag	TDP1 cell noCPT	ClpP mod	TDP1 cell CPT	DRD3 agonist	IL-1B inflam inh
C/C=C/c1ccc(OC(C)[C@@H](O)c2ccc(O)c(OC)c2)c(OC)c1 (some centres undefined)	x	n[9.04 µM]	x	n[9.04 µM]	x	x
COc1cccc(CNC(=O)C(Cc2ccccc2)NS(=O)(=O)c2ccc3c(c2)CCN3C(C)=O)c1 (centres undefined)	x	n	n	n	n	x
COc1ccc(N(Cc2ccccc2)S(=O)(=O)c2cccc(C(=O)NCC3CCCO3)c2)cc1 (centres undefined)	n	n	x	n	n	n
COC(=O)[C@@H](NC(=O)NC1CCN(Cc2ccccc2)CC1)C(C)C	-53	n	n	n	n	n
COc1cc(/C=N\NC(=O)c2ccc(-c3ccccc3)cc2)cc(Br)c1O	n	u	u	u	n	n
CN(C)S(=O)(=O)N(CC(=O)N1CCN(Cc2ccccc2)CC1)c1ccccc1	n	n	n	u	n	n
O=C(CCc1ccccc1)n1nc(-c2ccccc2)nc1NCc1ccco1	n	n	n	n	n	n
COc1ccc2c(c1)N(C)/C(=C/c1cccc[n+]1C)S2	n	0.01µM	n	0.26µM	n	n
O=C(Nc1nc(-c2ccccc2)cs1)c1ccc2c(c1)S(=O)(=O)c1ccccc1C2=O	n	u	n	u	n	n
CCOc1ccc(S(=O)(=O)NCCC(=O)Nc2ccncc2)cc1	n	n	n	n	n	n
OCCNCCCOc1ccc(Cl)cc1Br	-63.6	29.1µM	n	u	n	n
Cc1ccc(C(=O)Nc2cccc(C(=O)NC3CCCC3)c2)cc1	n	16.4µM	n	u	n	n
COC(=O)c1cc(OC)c(OC)cc1NC(=O)Nc1ccc(OC)cc1	n	n	25.1µM	n	n	n
COc1ccc(CN2CCCN(CC(=O)Nc3ccc4c(c3)OCCO4)S2(=O)=O)cc1	x	n	n	u	n	x
O=C(NC1CCCC1)c1n[nH]c2ccccc12	n	n	n	n	n	n
COC(=O)c1c(NC(=O)COC(=O)c2ccc(C)s2)sc2c1CCCCC2	n	u	n	n	n	n
O=C(CSc1cccc2cccnc12)OCC(=O)c1ccc(Br)cc1	n	n	n	n	n	n
Cc1ccc(S(=O)(=O)N2CCCN(S(=O)(=O)c3ccc(C)c(C)c3)CC2)cc1C	n	18µM	n	23µM	n	n
Cc1ccc(NC(=O)c2oc3ccccc3c2C)nc1	n	n	n	u	n	n
CN(C)S(=O)(=O)c1ccc(NC(=O)CCNC(=O)c2ccco2)cc1	n	n	x	n	n	n
Cn1c(=O)c2c(ncn2CC(=O)Nc2ccccc2)n(C)c1=O	n	n	n	n	n	n
O=C(c1cc(Cl)cc(Cl)c1)N1CCC2CC1c1cc(-c3ccc4c(c3)OCO4)ccc12 (centres undefined)	n	u	n	u	n	n
O=C(CSc1nc2ccccc2n1Cc1cccc(F)c1)N1CCN(c2ccc(F)cc2)CC1	x	u	n	u	n	x
CCOc1ccc(CCNC(=O)c2cnc3sc(N4CCOCC4)nn3c2=O)cc1	x	n	u	u	n	x
CCCOc1ccc(C(=O)NNC(=S)NC(=O)c2ccccc2[N+](=O)[O-])cc1	n	10µM	n	10µM	n	n
SMILES	D3 antag	TDP1 cell noCPT	ClpP mod	TDP1 cell CPT	DRD3 agonist	IL-1B inflam inh
CCn1cc(C(=O)NCc2ccc3c(c2)OCO3)c(=O)c2cc(F)c(N3CCN(C)CC3)cc21	-70	u	n	u	n	n
O=c1[nH][nH]c2ccccc2c1=O	n	n	x	n	n	x
CCOC(=O)c1ccccc1NC(=O)c1cn(-c2ccc(C)c(C)c2)c(=O)c2ccccc12	n	u	12.6µM	20.6µM	n	u
CCN(C(=O)Cn1c(C(=O)OC)cc2oc3ccccc3c21)c1cccc(C)c1	x	18µM	n	12µM	n	x
Cc1ccc(C2CC(C(F)(F)F)n3nc(C(=O)NCc4c(C)nn(C)c4C)c(Cl)c3N2)cc1 (centres undefined)	n	5.2µM	n	4.6µM	34	n
Cc1ccc(CNC(=O)CCCn2c(=O)c3ccccc3n(CC(=O)C(C)(C)C)c2=O)cc1	x	u	n	u	n	x
O=C(Nc1cccc(Cl)c1)Nc1nnc(-c2ccncc2)s1	n	5.8µM	n	7.3µM	n	n
CCOC(=O)c1c(C)oc2c1c(C=NC1CCS(=O)(=O)C1)c(O)c1ccccc12 (centres undefined)	n	20.6µM	n	23.1µM	n	n
CCN(CC)C(=O)CC(c1ccc(N(C)C)cc1)c1c(OC)cc(OC)c2c(-c3ccccc3)cc(=O)oc12 (centres undefined)	n	u	n	u	n	n
Cc1ccc(-c2csc3ncnc(N4CCc5ccccc5C4)c23)cc1	n	20.6µM	n	u	n	n
Cc1sc2ncnc(N3CCN(c4ncccn4)CC3)c2c1C	n	u	n	23µM	n	u
COc1ccc(OC)c(S(=O)(=O)Nc2c(C)n(C)n(-c3ccccc3)c2=O)c1	n	n	x	n	n	n
O=C(Nc1ccncc1)c1cc(C2CCCCN2C(=O)CCCc2ccccc2)on1 (centres undefined)	n	14.6µM	n	16.4µM	n	n
O=C1CSC(=S)N1/N=C/c1cccnc1	n	u	x	15µM	n	n
CC1(C(=O)Nc2ccccc2)CCN1C(=O)CCc1ccc(Cl)cc1Cl (centres undefined)	n	21µM	n	u	n	n
CCOC(=O)CSc1nc2ccccc2n1CC(=O)N1CCN(c2ccccc2)CC1	n	n	n	n	n	n
CCOc1ccc(NC(=O)c2cn3c4c(ccc(Cl)c4c2=O)OC(C)C3)cc1 (centres undefined)	x	n	n	n	n	x
N#Cc1ccccc1OCC(=O)C1CC1	n	n	x	n	n	n
COC(=O)[C@@H](CC(C)C)N(Cc1ccccc1)S(=O)(=O)N(Cc1ccccc1)[C@@H](CC(C)C)C(=O)OC	n	11µM!	n	21µM	n	n
Cc1nc2ccccc2nc(=O)c1NNc1ccccc1	n	u	x	n	n	n
O=C(Nc1ccncc1)c1ccc2c(c1)S(=O)(=O)c1ccccc1C2=O	n	12µM	n	15µM	n	n
COc1ccccc1N1CCN(C(=O)CCn2cnc3onc(-c4ccc(F)cc4)c3c2=O)CC1	x	20.6µM	n	u	n	x
CCC(C)Sc1ccc([C@@H]2[C@@H]3C(=O)N(C)C(=O)[C@@H]3[C@]3(C(=O)OC)CCCCN23)cc1OC (some centres undefined)	n	18.4µM	n	u	n	n
CCc1ccc(-n2c(=O)c3c4c(sc3n(CC(=O)NC(C)CC)c2=O)CCCC4)cc1 (centres undefined)	x	n	n	n	n	x

Source: PubChem (National Center for Advancing Translational Sciences (NCATS))
